According to PubChem BioAssay:
Activity calls are given as the source filed them.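 How the source made its calls, unless noted: active means inhibition of the reporter signal at or above 50%; inactive means inhibition below 50%.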

Legend:
[1] = inhibitors of TNFa-induced NFkB p65 translocation, primary screen, imaging, HUVEC, MLSMR starter and 10KST1 sets (AID 438;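 active means inhibition above 20% together with a positive visual image hit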;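 further: compound added about 3h40 before a 20 min TNFalpha stimulation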;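 on inhibition: signal is the nuclear over cytoplasmic p65 intensity ratio per well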); details: HUVEC TNFa-induced p65 nuclear translocation; cell count: measured here: nuclei count (cytotoxicity indicator), at 2.08 µM; inhibition: at 2 µM, stronger effect = higher value, 0% TNFa-plus-vehicle, 100% no-TNFa wells
[2] = reduction of polyQ htt aggregates in cells – imaging, exon1htt(103Q)mCFP cells, high-content imaging, primary screen (AID 483;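 active means visual image review flags a hit and inhibition of aggregation exceeds 20%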;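 further: compound exposure lasted 3 days before fixation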;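 on nuclei count: percent of the per-plate median nuclei count of sample wells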); details: exon1htt(103Q)mCFP cell line, aggregate imaging, at 2 µM; inhibition of aggregation: stronger effect = higher value; nuclei count: measured here: cell count, toxicity
[3] = endothelial E-selectin expression blockers – imaging, HUVEC, immunofluorescence, MLSMR starter and 10KST1 sets, primary screen (AID 487;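 active means visually confirmed hit in the image check and inhibition above 20%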;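 on inhibition: signal is fraction of cell area covered by stained E-selectin grains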;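 on nuclei count: 100% = median nuclei count of all wells on the same plate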); details: HUVEC TNFalpha-induced E-selectin immunofluorescence imaging, at 2 µM; inhibition: stronger effect = higher value; nuclei count: measured here: cell number, toxicity
[4] = molecular target: Voltage-gated potassium channel subunit beta-2 (Rattus norvegicus) (UniProt P62483); experiment: inhibitors of rat Kvbeta2 reductase activity – biochemical, NADPH fluorescence, primary screen (AID 622;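 active means fluorescence slope higher than the sample average by over 3 SD, cut at about -0.22 in these data, passing the limit was not always enough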;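 further: slope of raw intensity against log time taken from 70 to 1610 s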); details: recombinant KvBeta, 4-cyanobenzaldehyde reduction, at 10 µM, stronger effect = higher value
[5] = molecular target: Voltage-gated potassium channel subunit beta-2 (Rattus norvegicus) (UniProt P62483); experiment: enhancers of rat Kvbeta2 NADPH turnover – biochemical, NADPH fluorescence, primary screen (AID 623;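 active means NADPH fluorescence slope more negative than the mean of all samples by about 3 SD, 99.7% confidence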;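 further: fluorescence intensity change per second fitted from 20 to 320 s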); details: Recombinant KvBeta, NADPH fluorescence decrease slope, 10 min; at 10 µM; stronger effect = lower value
[6] = molecular target: Alpha-2C adrenergic receptor (Homo sapiens) (UniProt P18825); experiment: compounds altering alpha2C-coupled GIRK flux – cell-based, HEK293 alpha2C/GIRK1/2, thallium flux, primary screen (AID 624;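 active means fluorescence slope after compound addition differing from the mean of all screened samples at 99.7% confidence, in either direction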;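 further: slope of fluorescence ratio to pre-addition baseline per second over 15 to 24 s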); details: thallium flux BTC fluorescence, at 10 µM, actives lie on both sides
[7] = blockers of RIG-like receptor reporter activation – cell-based, Sendai virus stimulus, luciferase, 10K MLSCN set, TLR/RLR signaling modifier project, primary screen (AID 602276;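 active means inhibition at or above 50% at 10 µM; inactive means inhibition below 50%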;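 further: firefly luciferase from ISG56 promoter only with Renilla not read in this screen; 0% = Sendai virus plus DMSO and 100% = medium plus DMSO without virus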); details: HEK293 RL24 IRF3 luciferase reporter, at 10 µM, stronger effect = higher value
[8] = TLR3 IRF3 reporter activation blockers – cell-based, poly I:C stimulus, luciferase, 10K MLSCN set, primary screen (AID 602277); details: HEK293-TLR3 RL24 IRF3 luciferase reporter, at 10 µM, stronger effect = higher value

Sequence of Voltage-gated potassium channel subunit beta-2 (Rattus norvegicus) (P62483 whole entry, looked up): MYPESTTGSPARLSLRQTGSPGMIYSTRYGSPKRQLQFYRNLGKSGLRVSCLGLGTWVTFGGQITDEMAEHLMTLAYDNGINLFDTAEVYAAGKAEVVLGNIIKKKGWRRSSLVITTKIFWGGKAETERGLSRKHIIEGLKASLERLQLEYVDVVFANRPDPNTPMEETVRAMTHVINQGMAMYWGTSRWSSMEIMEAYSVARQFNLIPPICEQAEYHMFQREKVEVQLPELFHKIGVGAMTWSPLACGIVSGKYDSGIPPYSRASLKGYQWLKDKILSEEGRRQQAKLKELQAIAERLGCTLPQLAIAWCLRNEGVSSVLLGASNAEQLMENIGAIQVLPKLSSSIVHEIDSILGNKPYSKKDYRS
Sequence of Alpha-2C adrenergic receptor (Homo sapiens) (P18825 whole entry, looked up): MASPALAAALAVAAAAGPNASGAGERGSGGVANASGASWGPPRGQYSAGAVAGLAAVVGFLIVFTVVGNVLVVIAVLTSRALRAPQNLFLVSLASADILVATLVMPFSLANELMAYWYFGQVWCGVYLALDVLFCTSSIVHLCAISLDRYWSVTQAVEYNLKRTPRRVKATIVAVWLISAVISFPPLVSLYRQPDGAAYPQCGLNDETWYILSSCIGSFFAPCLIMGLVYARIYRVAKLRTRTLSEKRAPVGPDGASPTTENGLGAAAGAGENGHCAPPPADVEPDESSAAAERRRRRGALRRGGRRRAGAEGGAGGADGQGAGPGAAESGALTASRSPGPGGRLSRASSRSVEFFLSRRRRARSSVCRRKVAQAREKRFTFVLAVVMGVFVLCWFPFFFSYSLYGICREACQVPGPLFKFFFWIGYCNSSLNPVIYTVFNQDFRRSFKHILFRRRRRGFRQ

Row | Compound | cell count [1] | inhibition [1] | inhibition of aggregation [2] | nuclei count [2] | inhibition [3] | nuclei count [3] | fluorescence slope [4] | NADPH fluorescence slope [5] | slope [6] | inhibition [7] | inhibition [8]
1 | COc1ccc2c(c1)C(C)=CC(C)(C)N2C(=O)CSc1nnc(-c2ccc(C)cc2)o1 | 362 | 12.5% (inactive) | 8.3% (inactive) | 106% | 14.4% (inactive) | 117% | -0.451 (inactive) | 4.8e-05 (inactive) | 0.00352 (inactive) | -7.74% (inactive) | 17.4% (inactive)
2 | CCOc1ccc(N(CC(=O)Nc2ccc(C)c(C)c2)S(=O)(=O)c2c(C)noc2C)cc1 | 713 | 0% (inactive) | -19.3% (inactive) | 86.1% | -29% (inactive) | 100% | -0.554 (inactive) | -7.2e-07 (inactive) | 0.00659 (inactive) | 13.3% (inactive) | 27.5% (inactive)
3 | COC(=O)Cc1cc(=O)[nH]c(Nc2nc3ccccc3o2)n1 | 354 | -1.4% (inactive) | -11.1% (inactive) | 108% | -125% (inactive) | 112% | -0.268 (inactive) | -3.1e-06 (inactive) | 0.00603 (inactive) | -2.52% (inactive) | -64.7% (inactive)
4 | O=c1[nH]c(CN2CCN(Cc3ccccc3)CC2)nc2sc3c(c12)CCC3 | 406 | -0.4% (inactive) | -0.1% (inactive) | 109% | -73% (inactive) | 99.5% | -0.596 (inactive) | -3e-05 (inactive) | 0.00576 (inactive) | 3.63% (inactive) | 17.7% (inactive)
5 | COC(=O)c1cc2oc(C)cc2n1CC(=O)N(C)c1ccccc1 | 370 | -0.4% (inactive) | -4.7% (inactive) | 108% | -67.6% (inactive) | 115% | -0.347 (inactive) | -4.4e-05 (inactive) | 0.00693 (inactive) | 9.76% (inactive) | 30.2% (inactive)
6 | c1ccc(C(Cc2nc(-c3ccccn3)no2)c2ccccc2)cc1 | 337 | -8% (inactive) | 4% (inactive) | 110% | -83.3% (inactive) | 100% | -0.449 (inactive) | -6.2e-05 (inactive) | 0.00562 (inactive) | 20.3% (inactive) | 14.4% (inactive)
7 | C=CCN(C(=O)CNS(=O)(=O)c1ccccc1)C(C(=O)NCCOC)c1ccncc1 (stereo not drawn) | 543 | -18.3% (inactive) | 18.4% (inactive) | 93.8% | 7.6% (inactive) | 80.2% | -0.478 (inactive) | 3.8e-06 (inactive) | 0.00567 (inactive) | 11% (inactive) | 5.34% (inactive)
8 | COC(C)(C)c1cc(C(C)(C)C)nc(N)n1 | 433 | 12% (inactive) | 9.5% (inactive) | 103% | -28.8% (inactive) | 129% | -0.385 (inactive) | -7.8e-05 (inactive) | 0.00615 (inactive) | 6.59% (inactive) | 24.6% (inactive)
9 | Cn1c(SCc2nnc3n2CCCCC3)nc2ccccc21 | 252 | -15.3% (inactive) | -3.3% (inactive) | 94.7% | -94.2% (inactive) | 127% | -0.433 (inactive) | -2.7e-05 (inactive) | 0.00588 (inactive) | 14% (inactive) | 20% (inactive)
10 | CCCSCCCNC(=O)Cn1cc2c(n1)CCC(C)C2 (stereo not drawn) | 652 | -3.3% (inactive) | 3.5% (inactive) | 92% | 21.4% (inactive) | 103% | -0.615 (inactive) | -2.5e-05 (inactive) | 0.00719 (inactive) | -8.61% (inactive) | 10.5% (inactive)
11 | Cc1ccc(-n2ncc3c(=O)[nH]c(SC(C)C)nc32)cc1 | 716 | -23.9% (inactive) | 2.6% (inactive) | 82.4% | -18.4% (inactive) | 126% | -0.455 (inactive) | -4.4e-06 (inactive) | 0.0066 (inactive) | 7.08% (inactive) | 21.6% (inactive)
12 | CCOc1cc(C(=O)NCc2ccncc2)cc(OCC)c1OCC | 596 | 1.6% (inactive) | 3.9% (inactive) | 100% | -121% (inactive) | 114% | -0.407 (inactive) | -4.6e-05 (inactive) | 0.00658 (inactive) | 7.46% (inactive) | 18.3% (inactive)
13 | COc1cc2c3c(c1)/C(=C1/SC(NC(C)=O)=NC1=O)C(=O)N3C(C)(C)C=C2C | 381 | -2% (inactive) | 7.7% (inactive) | 91.9% | -35.9% (inactive) | 91% | -0.467 (inactive) | -2e-05 (inactive) | 0.00288 (inactive) | 18% (inactive) | 16.3% (inactive)
14 | N[C@@H](Cc1ccccc1)c1nnc2sc(SCc3ccccc3)nn12 | 444 | -5.5% (inactive) | -1.7% (inactive) | 84.8% | -15.7% (inactive) | 114% | -0.43 (inactive) | -1.6e-06 (inactive) | 0.00539 (inactive) | 10.2% (inactive) | 98.1% (active)
15 | CC(C)c1ccc(NC(=O)CCNS(=O)(=O)c2cccc3nonc23)cc1 | 669 | -6.5% (inactive) | 24.6% (inactive) | 98% | -55.8% (inactive) | 106% | -0.544 (inactive) | 2.2e-05 (inactive) | 0.00564 (inactive) | 16.4% (inactive) | 24.2% (inactive)
16 | O=C(O)c1ccc(COc2c(F)c(F)cc(F)c2F)cc1 | 611 | -0.8% (inactive) | 27.2% (inactive) | 102% | -50.1% (inactive) | 107% | -0.453 (inactive) | -1.9e-05 (inactive) | 0.00642 (inactive) | 8.32% (inactive) | 8.92% (inactive)
17 | COC(=O)CN(c1ccc(OC)cc1)S(=O)(=O)c1ccc(OC)c(OC)c1 | 669 | -4.7% (inactive) | -13% (inactive) | 106% | -81.3% (inactive) | 139% | -0.463 (inactive) | -0.000101 (inactive) | 0.00514 (inactive) | 10.6% (inactive) | 23.4% (inactive)
18 | CCN(CC)S(=O)(=O)c1ccc(NC(=O)CN(c2cccc(F)c2)S(C)(=O)=O)cc1 | 426 | 1.1% (inactive) | -25.1% (inactive) | 107% | -25.3% (inactive) | 98.6% | -0.449 (inactive) | 2.5e-05 (inactive) | 0.00334 (inactive) | 8.61% (inactive) | 18.3% (inactive)
19 | COc1ccc(C(c2nnnn2C2CCCC2)N2CCN(C3CCCC3)CC2)cc1OC (stereo not drawn) | 263 | 17.5% (inactive) | 8.8% (inactive) | 104% | 2% (inactive) | 88.5% | -0.512 (inactive) | -0.000149 (inactive) | 0.00468 (inactive) | 12.8% (inactive) | 18.8% (inactive)
20 | CCOC(=O)c1c(NC(=O)c2cccs2)sc(C)c1C | 396 | -6% (inactive) | -20% (inactive) | 102% | -107% (inactive) | 125% | -0.307 (inactive) | 1.4e-05 (inactive) | 0.00436 (inactive) | 12.5% (inactive) | 2.83% (inactive)
21 | C=CCn1c(-c2ccccc2)c[nH]c1=S | 544 | -9.5% (inactive) | -9.3% (inactive) | 112% | 8.5% (inactive) | 101% | -0.61 (inactive) | -4.2e-05 (inactive) | 0.00665 (inactive) | -33.4% (inactive) | -112% (inactive)
22 | C=CCc1cccc2cc(C(=O)NCc3cccnc3)c(=O)oc12 | 329 | 3.5% (inactive) | -4.3% (inactive) | 101% | 4.6% (inactive) | 117% | -0.437 (inactive) | 1.5e-05 (inactive) | 0.00312 (inactive) | -3.91% (inactive) | 20.3% (inactive)
23 | COCCNC(=O)Cn1cc2c(n1)CCCCC2 | 623 | 5.8% (inactive) | -19.8% (inactive) | 110% | -23.5% (inactive) | 98.4% | -0.529 (inactive) | -8.7e-05 (inactive) | 0.00598 (inactive) | 7.33% (inactive) | 31.3% (inactive)
24 | Cc1csc(NC(=O)c2cccs2)n1 | 464 | 1% (inactive) | 30.4% (inactive) | 83.3% | -47.5% (inactive) | 99.5% | -0.506 (inactive) | -4.8e-05 (inactive) | 0.00677 (inactive) | -38.4% (inactive) | -103% (inactive)
25 | O=C(CSc1nnc(Cc2cccs2)n1Cc1ccco1)Nc1cccc(Cl)c1 | 677 | -3.5% (inactive) | -13.8% (inactive) | 108% | -30.1% (inactive) | 116% | -0.397 (inactive) | 1.1e-05 (inactive) | 0.0045 (inactive) | 13.6% (inactive) | 31.6% (inactive)
26 | Cn1c(CCNC(=O)c2ccco2)nc2cc(NC(=O)C3CCCCC3)ccc21 | 359 | 0.5% (inactive) | 8.3% (inactive) | 91.1% | 42.2% (inactive) | 88.8% | -0.466 (inactive) | -0.000205 (inactive) | 0.00612 (inactive) | 6.27% (inactive) | 0.497% (inactive)
27 | O=C(C1CC1)N1CCC(c2nc(-c3ccc(S(=O)(=O)NCC4CCCO4)cc3)no2)CC1 (stereo not drawn) | 334 | -3% (inactive) | -20.7% (inactive) | 143% | -43.6% (inactive) | 91.9% | -0.491 (inactive) | 3.5e-06 (inactive) | 0.00666 (inactive) | -27.5% (inactive) | -49.4% (inactive)
28 | O=C(NCC1COc2ccccc2O1)C1CCCN(S(=O)(=O)c2cnc[nH]2)C1 (stereo not drawn) | 617 | 7.3% (inactive) | -15.6% (inactive) | 100% | -63.3% (inactive) | 124% | -0.501 (inactive) | -2e-05 (inactive) | 0.00703 (inactive) | 4.57% (inactive) | 24.5% (inactive)
